# Screening results: PubChem BioAssay, The Scripps Research Institute Molecular Screening Center
# Hits are enriched below; roughly 3.5% of the tested compounds scored in any of these assays.
# FBW7 activator = activators of human E3 ligase FBW7 | 0.13% of 650,000 active | AID 1259310 | normalized activity (activation), % at 26.1 µM | AlphaScreen FBW7–phospho-cyclin E peptide binding, activator screen | Q969H0; in the data active means normalized activity above about 1.9%;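 further: purified mutant Fbw7 with reduced substrate affinity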
# MITF primary = blocks human microphthalmia-associated transcription factor | O75030 | AlphaScreen MITF homodimerization, bead proximity signal | inhibition, % at 2.6 µM | 0.91% of 650,000 active | AID 1259374; in the data active means inhibition above about 50%;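 further: 0% = vehicle wells with protein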
# Target sequence (O75030 whole entry, looked up): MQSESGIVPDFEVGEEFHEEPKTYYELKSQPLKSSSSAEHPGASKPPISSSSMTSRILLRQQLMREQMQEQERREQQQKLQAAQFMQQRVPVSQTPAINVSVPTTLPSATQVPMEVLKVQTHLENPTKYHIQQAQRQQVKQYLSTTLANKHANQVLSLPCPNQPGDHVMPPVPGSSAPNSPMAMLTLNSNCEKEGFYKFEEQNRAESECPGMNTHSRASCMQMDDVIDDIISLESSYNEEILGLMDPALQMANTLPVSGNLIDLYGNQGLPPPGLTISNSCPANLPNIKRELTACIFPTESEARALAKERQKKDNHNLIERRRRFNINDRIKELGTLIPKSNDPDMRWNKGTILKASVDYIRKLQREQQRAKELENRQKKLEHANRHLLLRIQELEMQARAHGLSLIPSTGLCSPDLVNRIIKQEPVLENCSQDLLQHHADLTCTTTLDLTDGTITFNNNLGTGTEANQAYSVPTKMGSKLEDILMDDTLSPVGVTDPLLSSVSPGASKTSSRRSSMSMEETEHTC
# GPR151 ag = activators of human GPR151. PathHunter beta-arrestin GPR151 cells, luminescence. activation, % at 11.2 µM. 1% of 650,000 active; in the data active means activation above about 4.9%;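 further: 0% = median of compound wells and 100% = cells with positive control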
# TEAD-YAP inh = TEAD-YAP interaction inhibition; HEK-TIYL cells, TEAD-Gal4/YAP UAS-luciferase luminescence; inhibition, % at 9.12 µM; 1.4% of 640,000 active; AID 1259422; in the data active means inhibition above about 32%;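 further: 0% = median of test compound wells and 100% = reference inhibitor wells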
# Starred values were filed as active, the others as inactive.
SMILES,FBW7 activator,MITF primary,GPR151 ag,TEAD-YAP inh
Cc1cc(Br)cc(/C=N\NC(=O)c2ccc(N)cc2)c1O,0,-4,0,66*
CCOC(=O)C1CCN(C(=O)Nc2ccc(NC(=O)C3CCN(C(=O)OCC)CC3)cc2)CC1,6.1*,4,1,-3
COc1ccc(CNS(=O)(=O)c2ccc3c(c2)NC(=O)CC(=O)N3)cc1,0,6,-1,19
O=C(Nc1nc2ccc(C(=O)N3CCOCC3)cc2s1)c1cccs1,0,15,-9,42*
CCN(CC)C(=O)c1ccc(Oc2nnnn2-c2ccccc2)c(OC)c1,0,10,0,32*
c1ccc(-c2nc(NC3CC3)cc(-c3cccnc3)n2)nc1,0,-152,1,44*
COC(=O)C(C)NC(=O)C1CCCCC1 (stereo unspecified),0,-7,0,-9
O=C(N/N=C/c1c(O)ccc2ccccc12)c1ccc(F)cc1,0,14,-1,76*
CCCC(=O)Nc1ccc(S(=O)(=O)NC(C)=O)cc1,0,-1,2,5
Cc1ccnc(NC(c2ccc3cccnc3c2O)c2sccc2C)c1 (stereo unspecified),-1,22,0,30
O=C(Nc1ccc(Cl)cc1Cl)c1cc(F)ccc1[N+](=O)[O-],0,4,-2,76*
NC(=O)c1ccsc1NC(=O)/C=C/c1cccs1,0,3,-12,64*
O=C(Nc1cccc(O)c1)c1cc(-c2ccco2)nc2ccccc12,0,36,0,4
COc1ccc(C(=O)N2CCN(c3cc(Oc4ccccc4)nc(C)n3)CC2)cc1OC,0,-40,0,0
Cc1cc([N+](=O)[O-])ccc1-c1ccc(/C=C2/C(=O)NC(=O)N(Cc3ccco3)C2=O)o1,0,68*,-2,-3
COc1cc(C(=O)/C=C/Nc2ccc(Br)cc2)cc(OC)c1OC,0,-2,0,38*
Cc1[nH][nH]c(=O)c1C1=NCCCCC1,0,-6,2,1
COc1ccc(C(C)=O)cc1CSc1nc2c(sc(=S)n2CCc2ccccc2)c(=O)n1Cc1ccco1,0,-32,0,-9
Nc1nc(Nc2ccc(Cl)cc2)nc2ccccc12,0,10,-7,52*
CSc1nnc2c(n1)OC(c1ccco1)N(C(=O)c1ccccc1)c1ccccc1-2 (stereo unspecified),0,-1,-1,53*
Cc1cnc(-c2cccc(N)c2)nc1Nc1ccc(N2CCOCC2)cc1,0,7,-1,11
COc1ccccc1N1CCN(C(=O)c2cn(-c3ccc(C)c(C)c3)c(=O)c3ccccc23)CC1,0,0,3,3
COc1ccccc1OCc1nc2ccc(-c3cn[nH]c3C)cc2c(=O)[nH]1,0,10,-1,38*
S=c1nc2c(n[nH]1)c1ccccc1n2Cc1ccccc1,0,3,1,-9
C=CCOc1ccc(/C=C2\SC(=N)N(c3nccs3)C2=O)cc1OCC,0,-1,-1,36*
SMILES,FBW7 activator,MITF primary,GPR151 ag,TEAD-YAP inh
Cc1ccccc1Oc1nc2c(C)cccn2c(=O)c1/C=C(\C#N)C(=O)NC1CCCC1,0,-8,1,32
O=C(c1cc(F)c(F)cc1[N+](=O)[O-])N1CCOCC1,0,-1,0,-11
OCCCc1nc2n(n1)C(c1ccco1)C=C(c1ccc(F)cc1)N2 (stereo unspecified),0,-1,-1,-8
COc1ccc(Nc2cc(C)nc(-n3nc(C)cc3C)n2)c(OC)c1,-1,-7,-1,66*
Cc1ccc(/C=C/C(=O)Nc2nccs2)cc1,0,18,-7,69*
CC(=O)CC1OC(=O)C(Br)=C1NCc1ccccc1 (stereo unspecified),0,11,-1,1
Cc1ccc2nc(-c3ccc(O)cc3)oc2c1,0,2,-6,98*
Cc1ccc(-c2noc(-c3c[nH]c4ccc(F)cc4c3=O)n2)cc1C,0,0,3,-10
CC(C)S(=O)(=O)C1=NSC2=NC(=O)/C(=C\c3ccc([N+](=O)[O-])o3)C(=N)N21,0,53*,-2,5
COc1cccc(C(=O)Nc2noc3ccccc23)c1,0,-9,-9,57*
